Measurements reported in PubChem BioAssay AID2284421 (EPA ToxCast).
The source made the active and inactive calls. How the source made its calls: active means hit-call score of the fitted dose curve at least 0.9, where 1 is the maximum; inactive means score below 0.9.

Test system: Brachyury (BRA) Protein Expression, Deisenroth Lab, TBXT (gene 6862)
Assay: CCTE_Deisenroth_DEVTOX-GLR_Meso_BRA: CCTE's DevTox GLR-Meso Assay Evaluation of Brachyury (BRA) Protein Expression, Deisenroth Lab
Protocol: CCTE_Deisenroth_DEVTOX-GLR_Meso assay is a cell-based, multiplex-readout assay that uses RUES2-GLR, a human pluripotent cell line, with measurements taken at 48 hours after chemical dosing in a 384-well microplateCCTE_Deisenroth_DEVTOX-GLR_Meso_BRA is 1 of 4 assay components calculated from the CCTE_Deisenroth_DEVTOX-GLR_Meso assay and it measures an the percentage of cells in an mesoderm state. Using a type of inducible fluorescent protein reporter, gain-of-signal activity can be used to understand changes in gene expression with fluorescent microscopy. The percentage of BRA+ cells are determined by calculating the number of BRA+ cells divided by the cell count. To generalize the intended target to other relatable targets, this assay component is annotated to the transcription factor intended target family, where the subfamily is T-box protein.Data from the assay component CCTE_Deisenroth_DEVTOX-GLR_Meso_BRA was analyzed as 1 assay endpoint. The endpoint is the percent change in BRA+ cell population relative to the 0.2% DMSO control in the CCTE_Deisenroth_DEVTOX-GLR_Meso assay. Furthermore, this assay endpoint can be referred to as a primary readout, because this assay has produced multiple assay endpoints where this one serves as a measure of mesoderm differentiation.
All assay protocols are aligned to the DevTox GLR-Endo assay workflow. Cells are seeded into 384-well microplates for 24 hours prior to initiating differentiation in defined media for a total duration of 48 hours. A total of two chemical exposures are administered in 24-hour intervals during the 48-hour differentiation period. At the assay termination point, cells are fixed and stained with a fluorescent dye demarcating the nucleus. High-content imaging is used to acquire brightfield and fluorescent channel images across 5 fields per well. Cell identification and mean biomarker fluorescence intensities are calculated with image analysis software to determine the total cell counts for viability assessment and the biomarker expression frequency for each lineage-dependent assay. A typical experimental design tests a 10-point concentration series (1 nM - 200 uM) for 28 compounds in single technical replicate. Assay plate controls include non-differentiated pluripotent cells (baseline control), lineage-specific differentiated cells (differentiation control), and DMSO solvent exposed differentiated cells (solvent control). Experiments typically comprise a minimum of four experimental replicates (n=4).

Structure (SMILES)	outcome	AC50
CC1(C)S[C@@H]2[C@H](NC(=O)Cc3ccccc3)C(=O)N2[C@H]1C(=O)O	inactive	–
Nc1nc2ncc(CNc3ccc(C(=O)N[C@@H](CCC(=O)O)C(=O)O)cc3)nc2c(=O)[nH]1	inactive	–
O=C1CCC(N2C(=O)c3ccccc3C2=O)C(=O)N1 (stereo unspecified)	inactive	–
CCCC(CCC)C(=O)O	inactive	–
CC1=C(/C=C/C(C)=C/C=C/C(C)=C\C(=O)O)C(C)(C)CCC1	inactive	–
CCN(CC)CCNC(=O)c1c(C)[nH]c(/C=C2\C(=O)Nc3ccc(F)cc32)c1C	inactive	–
O=C1NC(=O)C(c2ccccc2)(c2ccccc2)N1	inactive	–
CC1=C(/C=C/C(C)=C/C=C/C(C)=C/C(=O)O)C(C)(C)CCC1	inactive	–
CC(C)(c1ccc(O)cc1)c1ccc(O)cc1	inactive	–
Nc1cccc2c1C(=O)N(C1CCC(=O)NC1=O)C2=O (stereo unspecified)	inactive	–
CS(=O)(=O)OCCCCOS(C)(=O)=O	inactive	–
O=C1NS(=O)(=O)c2ccccc21	inactive	–
CC(=O)Nc1ccc(O)cc1	inactive	–
CN(Cc1cnc2nc(N)nc(N)c2n1)c1ccc(C(=O)N[C@@H](CCC(=O)O)C(=O)O)cc1	inactive	–
O=c1[nH]cc(F)c(=O)[nH]1	inactive	–
CC/C(=C(/CC)c1ccc(O)cc1)c1ccc(O)cc1	–	19.8 µM (active)
